Consider 4 compounds from PubChem BioAssay.

Calls of active or inactive are those of the source.

For assay [1], the target named is Albumin (Bos taurus) (UniProt P02769). The assay can be described thus: bovine serum albumin binders on microarray, profiling panel, artefact control for SMM control protein annotation, biochemical, small-molecule microarray, Alexa647 label, 635/667 nm fluorescence (AID 1118).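 Note: score merges 667 nm emission intensity and signal-to-noise per printed compound spot.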 The following applies: BSA-A647 binding, fluorescence 635 nm, higher = more signal.
A short description of assay [2]: small-molecule microarray binders of probe aXIP, primary screen, biochemical, NeuroSMM set, 635/667 nm fluorescence (AID 1119).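 Note: probe is the protein aXip251-270 applied at 1 µg/mL to compound-printed slides; binding of probe to printed compounds measured as 667 nm fluorescence plus signal to noise.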 The following applies: higher = more signal, called active from +8 up or from −8 down.
A short description of assay [3]: small-molecule binders of probe aNOTCH3, primary screen, biochemical, small-molecule microarray, 635/667 nm fluorescence (AID 1120).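 Note: probe is a biotin-tagged antibody raised against NOTCH3 rather than NOTCH3 protein; score merges spot fluorescence near 667 nm with spot signal to noise.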 The following applies: higher = more signal.
The nature of assay [4]: small-molecule binders of probe aNOTCH2, primary screen, biochemical, small-molecule microarray, 635/667 nm fluorescence (AID 1121).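 Note: score merges feature fluorescence read at 667 nm with its signal to noise.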 Conditions: higher = more signal.
Assay [5] concerns the target Carbonic anhydrase 2 (Homo sapiens) (UniProt P00918). Briefly: CAII small-molecule binders, profiling panel, biochemical, small-molecule microarray, Alexa647-labelled CAII (AID 1122). Conditions: CAII-A647 binding fluorescence, higher = more signal.
The nature of assay [6]: COS7 lysate on small-molecule microarray, probe aHis, 635 nm (AID 1123).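 Note: z-score combines 667nm fluorescence intensity with signal-to-noise per printed compound spot.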 Conditions: COS7 cell lysate, fluorescence, higher = more signal.
The nature of assay [7]: compound binding in COS7 lysate, probe aLAP1, primary screen, cell lysate, small-molecule microarray (AID 1124).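 Note: lysate comes from COS7 cells expressing LAP1 and is applied at 0.3 µg/mL; score merges spot fluorescence near 667 nm with signal-to-noise over triplicate slides.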 Conditions: probe aLAP1, fluorescence, higher = more signal.
The test system of assay [8] is Sam68 (KHDRBS1). Briefly: Sam68 small-molecule binders, primary screen, biochemical, small-molecule microarray, 635 nm fluorescence (AID 1125).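 Note: score merges 667 nm channel intensity with signal to noise over triplicate slides.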 The following applies: small-molecule microarray binding, higher = more signal.
The subject of assay [9] is Chordin-like protein 2 (CHRDL2). Briefly: CHRDL2 small-molecule binders, primary screen, biochemical, small-molecule microarray, 635 nm fluorescence (AID 1126).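 Note: printed compound slides probed with Chrdl2 protein at 4 µg/mL for 1 h at 4 C; score merges 667 nm emission intensity with signal to noise over three replicate slides.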 The following applies: small-molecule microarray binding, fluorescence 635 nm; higher = more signal.
The target in assay [10] is Concanavalin-A (Canavalia ensiformis) (UniProt P02866). The assay can be described thus: ConA small-molecule binders, primary screen, artefact control for SMM control protein annotation, biochemical, small-molecule microarray, Alexa647 label, 635 nm (AID 1127).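 Note: z combines 667 nm emission intensity with signal-to-noise across three replicate slides.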 The following applies: ConA-A647 binding fluorescence, higher = more signal.
The nature of assay [11]: anti-His antibody binders, primary screen, artefact control for SMM control protein annotation, biochemical, small-molecule microarray, 635 nm fluorescence (AID 1128).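 Note: score merges feature fluorescence with signal-to-noise for each printed compound spot.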 The following applies: anti-His Alexa647 antibody binding, higher = more signal.
Assay [12] has as its system Human papillomavirus type 1a E7 protein (residues 1-88). The assay can be described thus: HPV1a E7 small-molecule binders, primary screen, biochemical, small-molecule microarray, residues 1-88, 635 nm (AID 1129). Conditions: small-molecule microarray binding, fluorescence 635 nm; higher = more signal.
Assay [13] addresses Focal adhesion kinase 1 (Homo sapiens) (UniProt Q05397). The assay can be described thus: small-molecule microarray binders of FAK, primary screen, biochemical, 635/667 nm fluorescence, BSA, DTT (AID 1130).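 Note: composite of spot emission at 667 nm and signal to noise over triplicate slides.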 Conditions: PTK2 binding, 635 nm fluorescence, higher = more signal.
Assay [14] deals with Fibrinogen (Alexa647-labelled). The assay can be described thus: fibrinogen binders on compound microarrays, profiling panel, artefact control for SMM control-protein annotation, biochemical, small-molecule microarray, 635/667 nm fluorescence (AID 1131).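 Note: z-score merges 667 nm fluorescence with per-spot signal-to-noise over triplicate slides.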 Conditions: fibrinogen-A647 binding fluorescence, higher = more signal.
In assay [15] the target is Follistatin (Homo sapiens) (UniProt P19883). Briefly: follistatin binders on small-molecule microarrays, primary screen, biochemical, small-molecule microarray, 635/667 nm fluorescence (AID 1132). Conditions: FST binding, 635 nm fluorescence, higher = more signal.
The target of assay [16] is Fibroblast growth factor 2 (Homo sapiens) (UniProt P09038). The assay can be described thus: FGF2 binders on small-molecule microarrays, primary screen, biochemical, small-molecule microarray, 635/667 nm fluorescence (AID 1133). Conditions: small-molecule microarray binding, FGF2, fluorescence 635/667; higher = more signal.
A short description of assay [17]: mitochondrial membrane potential change in A549 cells, profiling panel, cell-based, JC-1 fluorescence, basal, 24 h, 100 nL (AID 1138).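 Note: A549 lung adenocarcinoma cells under basal conditions with no added stimulus; test concentration not given here.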 The following applies: higher = more signal.
Assay [18] deals with Lefty1. Briefly: Lefty1 binders on small-molecule microarrays, primary screen, biochemical, small-molecule microarray, 635/667 nm fluorescence (AID 1139). Conditions: small-molecule microarray binding, fluorescence 635/667; higher = more signal.
Assay [19] concerns wheat germ agglutinin (Triticum aestivum), Alexa647-labelled. Briefly: wheat germ agglutinin binders on compound microarrays, profiling panel, artefact control for SMM control-protein annotation, biochemical, small-molecule microarray, 635/667 nm fluorescence (AID 1140).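 Note: score merges 667 nm feature emission with signal to noise over triplicate slides.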 The following applies: WGA-A647 binding, 635 nm fluorescence, higher = more signal.
Assay [20] has as its target Luciferin 4-monooxygenase (Photinus pyralis) (UniProt P08659). The assay can be described thus: firefly luciferase enzyme inhibitors, primary screen, biochemical, luminescence, purified enzyme, 2006 set (AID 1141).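 Note: cell-free assay with purified firefly luciferase at 100 ng per well in PBS; test concentration not given here.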 The following applies: SteadyGlo luminescence, 30 min, higher = more signal, called active from +8 up or from −8 down.

Chain of Albumin (Bos taurus) (P02769 whole entry, looked up): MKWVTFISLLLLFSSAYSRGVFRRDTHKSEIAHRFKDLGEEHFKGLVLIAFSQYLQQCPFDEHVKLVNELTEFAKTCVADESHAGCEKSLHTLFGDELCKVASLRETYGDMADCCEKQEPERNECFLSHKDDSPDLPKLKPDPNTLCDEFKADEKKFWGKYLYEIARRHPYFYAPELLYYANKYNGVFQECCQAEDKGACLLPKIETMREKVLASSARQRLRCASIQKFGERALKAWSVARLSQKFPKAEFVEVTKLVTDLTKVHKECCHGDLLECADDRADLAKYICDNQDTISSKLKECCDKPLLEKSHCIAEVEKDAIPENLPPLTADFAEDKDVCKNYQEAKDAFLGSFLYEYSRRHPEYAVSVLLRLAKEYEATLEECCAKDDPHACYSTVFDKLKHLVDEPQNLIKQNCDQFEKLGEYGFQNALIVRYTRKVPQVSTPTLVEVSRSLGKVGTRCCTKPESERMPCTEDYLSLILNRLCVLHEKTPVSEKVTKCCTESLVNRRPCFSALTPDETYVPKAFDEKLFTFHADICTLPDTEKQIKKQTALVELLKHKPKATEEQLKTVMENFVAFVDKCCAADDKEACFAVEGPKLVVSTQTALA
Chain of Luciferin 4-monooxygenase (Photinus pyralis) (P08659 whole entry, looked up): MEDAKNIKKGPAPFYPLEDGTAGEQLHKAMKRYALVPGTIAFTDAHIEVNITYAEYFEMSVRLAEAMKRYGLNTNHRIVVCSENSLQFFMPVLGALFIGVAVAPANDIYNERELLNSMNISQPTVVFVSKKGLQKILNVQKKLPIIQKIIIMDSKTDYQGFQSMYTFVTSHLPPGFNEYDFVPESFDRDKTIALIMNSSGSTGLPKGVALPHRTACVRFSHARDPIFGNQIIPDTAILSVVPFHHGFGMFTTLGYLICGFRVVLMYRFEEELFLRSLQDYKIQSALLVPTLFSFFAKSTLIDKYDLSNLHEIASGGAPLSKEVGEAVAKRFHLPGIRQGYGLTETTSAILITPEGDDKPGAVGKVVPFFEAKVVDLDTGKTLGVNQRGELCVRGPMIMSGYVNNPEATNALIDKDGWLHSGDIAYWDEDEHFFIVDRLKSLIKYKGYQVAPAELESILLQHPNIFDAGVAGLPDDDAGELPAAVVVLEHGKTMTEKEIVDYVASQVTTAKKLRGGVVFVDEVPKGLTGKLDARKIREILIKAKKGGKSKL
Chain of Focal adhesion kinase 1 (Homo sapiens) (Q05397 whole entry, looked up): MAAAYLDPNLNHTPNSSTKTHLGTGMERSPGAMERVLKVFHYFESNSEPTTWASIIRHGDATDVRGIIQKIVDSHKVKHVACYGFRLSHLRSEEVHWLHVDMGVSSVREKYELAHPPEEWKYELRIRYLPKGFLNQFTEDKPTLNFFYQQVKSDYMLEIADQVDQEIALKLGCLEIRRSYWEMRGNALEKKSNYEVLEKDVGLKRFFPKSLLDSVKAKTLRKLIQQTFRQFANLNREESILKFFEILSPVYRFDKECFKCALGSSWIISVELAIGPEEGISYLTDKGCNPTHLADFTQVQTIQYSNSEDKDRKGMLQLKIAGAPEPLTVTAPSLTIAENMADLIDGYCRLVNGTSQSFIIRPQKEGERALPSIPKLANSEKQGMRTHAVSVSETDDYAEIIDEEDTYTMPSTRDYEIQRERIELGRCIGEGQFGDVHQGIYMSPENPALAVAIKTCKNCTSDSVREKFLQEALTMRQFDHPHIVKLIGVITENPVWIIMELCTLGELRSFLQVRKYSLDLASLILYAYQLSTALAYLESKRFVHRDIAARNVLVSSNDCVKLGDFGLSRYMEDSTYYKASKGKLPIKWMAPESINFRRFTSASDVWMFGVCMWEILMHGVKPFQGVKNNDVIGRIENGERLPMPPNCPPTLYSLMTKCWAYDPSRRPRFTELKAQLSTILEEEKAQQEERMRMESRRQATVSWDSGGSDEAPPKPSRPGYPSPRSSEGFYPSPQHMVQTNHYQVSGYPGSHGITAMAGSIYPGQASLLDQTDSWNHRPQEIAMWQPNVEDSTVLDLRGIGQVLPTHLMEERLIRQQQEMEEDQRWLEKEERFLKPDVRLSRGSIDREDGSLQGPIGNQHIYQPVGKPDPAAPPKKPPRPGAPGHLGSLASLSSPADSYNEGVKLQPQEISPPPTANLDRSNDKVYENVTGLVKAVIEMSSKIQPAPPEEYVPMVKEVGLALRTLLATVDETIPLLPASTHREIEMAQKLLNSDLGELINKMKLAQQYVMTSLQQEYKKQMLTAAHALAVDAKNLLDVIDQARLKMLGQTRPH
Chain of Concanavalin-A (Canavalia ensiformis) (P02866 whole entry, looked up): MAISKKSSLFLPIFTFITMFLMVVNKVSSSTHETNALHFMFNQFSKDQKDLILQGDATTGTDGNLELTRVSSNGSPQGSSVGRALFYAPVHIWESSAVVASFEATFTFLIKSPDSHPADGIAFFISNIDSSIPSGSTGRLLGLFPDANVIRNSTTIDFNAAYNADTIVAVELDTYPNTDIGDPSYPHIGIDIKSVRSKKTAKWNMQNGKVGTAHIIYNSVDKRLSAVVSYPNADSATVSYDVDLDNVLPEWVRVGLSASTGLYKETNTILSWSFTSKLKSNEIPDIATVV
Chain of Follistatin (Homo sapiens) (P19883 whole entry, looked up): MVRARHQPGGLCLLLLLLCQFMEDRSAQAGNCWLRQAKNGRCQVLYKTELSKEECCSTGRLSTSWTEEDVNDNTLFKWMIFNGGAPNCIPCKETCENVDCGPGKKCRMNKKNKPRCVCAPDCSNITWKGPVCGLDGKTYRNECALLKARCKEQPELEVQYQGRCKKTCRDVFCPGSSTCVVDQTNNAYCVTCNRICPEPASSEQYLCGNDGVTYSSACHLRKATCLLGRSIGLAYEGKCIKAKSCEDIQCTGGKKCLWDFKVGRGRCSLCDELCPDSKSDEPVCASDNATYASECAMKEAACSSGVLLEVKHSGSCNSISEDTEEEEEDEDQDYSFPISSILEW
Chain of Fibroblast growth factor 2 (Homo sapiens) (P09038 whole entry, looked up): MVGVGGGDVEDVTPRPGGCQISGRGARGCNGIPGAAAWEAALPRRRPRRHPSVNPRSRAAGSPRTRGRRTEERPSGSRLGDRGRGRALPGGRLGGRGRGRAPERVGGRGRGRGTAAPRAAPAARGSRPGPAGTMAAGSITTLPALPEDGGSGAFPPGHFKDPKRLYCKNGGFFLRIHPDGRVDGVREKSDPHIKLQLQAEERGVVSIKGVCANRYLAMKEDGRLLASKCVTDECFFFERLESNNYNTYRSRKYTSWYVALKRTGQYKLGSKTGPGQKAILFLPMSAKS

`C[N+](C)(C)CCCCCCNC(=O)[C@H]1C[C@H]2C(=O)NCC(=O)N2[C@H]1c1ccc(O)cc1`: the composite z-score was -0.0386 in assay [1]; -0.114 in assay [3]; -0.149 in assay [4]; 0.422 in assay [5]; 1.21 in assay [6]; 0.255 in assay [7]. The composite z-score in [8] is 1.12; in [9] it was 0.856; in assay [10], 0.758; in [11] it was 2.46; in assay [12] it was 0.996; in assay [13], -0.0037. Further, the composite z-score in assay [14] was determined as 0.211; in assay [15] it was 1.37; in assay [16], 1.67; in [18], 1.59; in assay [19], 0.195. In addition, the composite Z-score in [2] is 1.17 (inactive). Moreover, the z-score in assay [17] was -1; in assay [20] it was 0.836 (inactive).

For `C=CCNC(=O)[C@H]1[C@@H]2C(=O)O[C@@H](c3ccccc3)[C@@H](c3ccccc3)N2[C@@H](c2ccc(O)cc2)[C@]12C(=O)Nc1ccc(C#CC3(O)CCCCCC3)cc12`, the composite z-score in [1] is 0.201; in [3] it was 0.0961; in [4], -0.0695; in [5], 0.714; in assay [6], 2.11; in [7], 0.355. For the same compound, the composite z-score in assay [8] stood at 1.1; in [9] it was 0.215; in assay [10] it was 0.556; in [11], 2.76; in assay [12] it was 0.277; in assay [13], 0.201. The composite z-score was 0.481 in assay [14]; 1.16 in [15]; 0.267 in [16]; -0.15 in [18]; 0.0932 in assay [19]. In addition, the composite Z-score in [2] is -0.005 (inactive). Further, the figures for the z-score in assay [17] and in assay [20] were -1.22 and 0.452 (inactive), respectively.

`CC(C)N1C(=O)c2ccccc2[C@@H](C(=O)NC2CC2)[C@@H]1c1ccc(CO)cc1`: the composite z-score was 0.368 in assay [1]; 0.0246 in [3]; -0.161 in [4]; 0.742 in assay [5]; 0.467 in [6]; 0.37 in [7]. The composite z-score was 0.343 in assay [8]; 0.593 in assay [9]; 0.697 in assay [10]; 1.89 in assay [11]; 0.934 in assay [12]; -0.361 in assay [13]. Further, the composite z-score in assay [14] was determined as 0.868; in [15], 1.04; in assay [16] it was 1.08; in assay [18], 0.147; in assay [19], 0.22. For the same compound, the composite Z-score in [2] is 0.131 (inactive). In addition, the z-score in assay [17] was 1.04; in assay [20] it was -0.161 (inactive).

`COC(=O)c1c(CC[C@@H](CO)NC(=O)N2CCC[C@H]2Cn2cc(Cc3ccccc3)nn2)oc(C(C)=O)c1C(=O)OC`: the composite z-score in [1] was 0.0832; in [3] it was 0.233; in [4], -0.133; in assay [5], 0.643; in assay [6], 1.33; in assay [7], 0.381. For the same compound, the composite z-score in assay [8] is 0.694; in [9], 0.668; in [10], 0.488; in [11], -0.0636; in assay [12], 0.485; in assay [13], 0.397. The composite z-score in assay [14] is -0.522; in assay [15], 0.613; in [16], 0.147; in assay [18] it was 0.824; in assay [19], 0.541. In [2], the composite Z-score was -0.413 (inactive). For the same compound, the z-score in [17] was -0.58; in assay [20], 1.15 (inactive).
